Screens (PubChem BioAssay)
Yeast superoxide – lowers age-related superoxide in aged yeast cells. hit rate 0.18% among 330,000. AID 2690. S. cerevisiae aged cells, superoxide DHE fluorescence; active compounds read low. superoxide response (% of plate mean), % at 10 µM;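 active = superoxide response under a set limit, about three screen SD below normal, cut at about 65% in these data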;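 also: yeast aged for seven days with compound at 30 °C before DHE staining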
MPTP block – blocks calcium-induced mitochondrial swelling | inhibition, % at 10 µM | isolated mouse mitochondria, Ca2+ swelling absorbance, 30 min | hit rate 1.4% among 360,000;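 active = inhibition of 50% or more, scaled per plate between neutral and stimulator controls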
H9c2 protect – myocardial damage modulation in H9c2 cells; H9c2 cardiomyocytes, H2O2 injury protection, ATPLite, 2 h; protection from H2O2 cell death, % at 20 µM; hit rate 0.63% among 360,000; AID 588492;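 active = compounds giving at least 50% protection of heart cells from peroxide-induced death in the single-dose screen, raw or plate-pattern-corrected value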
Mot1-301 SUMO – blocks SUMOylation pathway, rescuing yeast Mot1-301 growth; S. cerevisiae Mot1-301 growth rescue, ATP luminescence, 38.5C; percent above DMSO median, 100 means doubled; growth rescue, % at 18.8 µM; hit rate 1% among 320,000; AID 2716;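 active = every valid replicate shows activation above 250% relative to neutral control wells; inactive = the rest, any valid replicate at or below 250%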
FAS TE block – blocks the thioesterase domain of human fatty acid synthase; P49327; recombinant FAS-TE, OMFH fluorogenic substrate, fluorescence endpoint; hit rate 0.67% among 360,000; AID 602261; inhibition, % at 15 µM;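 active = compounds whose normalised, plate-corrected inhibition of enzyme fluorescence in the single-dose primary screen is 50% or more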
aDG glyco act – alpha-DG glycosylation activation. Pro5-aDG cells, alpha-DG glycosylation AlphaScreen (IIH6); 0% Pro5, 100% B10-LARGE cell signal. activation, % at 10 µM. hit rate 0.22% among 360,000;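 active = activation of at least 8% versus controls, or a plate z-score of at least 8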;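 also: Pro5 are CHO cells carrying HIG-tagged alpha-DG that lacks glycosylation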
FAS-TE conf – confirmation of human fatty acid synthase thioesterase inhibitors. shares compounds with FAS TE block. recombinant FAS-TE, OMFH fluorogenic substrate, fluorescence. hit rate 45% among 2,300. inhibition, % at 15 µM;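 active = compounds inhibiting the enzyme by at least 50% at 15 µM in any one of the replicates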
Each line names hits and unclear results; the compound was inactive in the other large screens (follow-up assays come after a bar, where shown). Compounds with a hit are over-represented: about 3.8% of the library has one in this group of screens.

Cc1sc(NC(=O)c2ccco2)c(C(Nc2ccccn2)c2ccccc2)c1C (stereo not given)	FAS TE block 60 | FAS-TE conf inactive
CN(C)CC1CCCCC1OC(=O)c1ccc(Br)cc1 (stereo not given)	none
CCCS(=O)(=O)c1nc(S(=O)(=O)c2ccc(C)cc2)c(NCCCn2ccnc2)s1	none
CCCC(=O)Nc1ccc2nc(C)n(Cc3ccccc3Cl)c(=O)c2c1	none
CN(CC(=O)Nc1ccc(Cl)c(C(F)(F)F)c1)C(=O)C1CC(=O)N(c2ccc3c(c2)OCCO3)C1 (stereo not given)	FAS TE block 54 (no result: Yeast superoxide, Mot1-301 SUMO) | FAS-TE conf 27
O=C(CNC(=O)c1ccc(C(F)(F)F)cc1)NC1CC1	none
CCOC(=O)c1sc(NNC(=O)c2ccc(C)cc2)nc1C	none
O=C(OCc1ccc([N+](=O)[O-])cc1)c1cc([N+](=O)[O-])ccc1N1CCOCC1	FAS TE block 80 | FAS-TE conf 76
Cc1ccc2nc(NC(=O)C3CCN(S(=O)(=O)c4cccs4)CC3)sc2c1	FAS TE block 68 | FAS-TE conf inactive
C=C[C@]1(C)C=C2C(=O)[C@@]3(O)OC(=O)[C@@]4(CCCC(C)(C)[C@H]34)[C@@]2(O)CC1	none (no result: Yeast superoxide, Mot1-301 SUMO)
O=C(C1CCCCC1)N1CCC2CC1c1cc(-c3ccc4c(c3)OCO4)ccc12 (stereo not given)	none (no result: Yeast superoxide, Mot1-301 SUMO)
COc1cc([N+](=O)[O-])ccc1NC(=O)COC(=O)c1ccc(NC(N)=O)cc1	none
COc1cc(NC(=O)c2cc3c(=O)n(C)c4ccccc4c3n2C)cc(OC)c1OC	none
COc1ccc(/C=C(/NC(=O)c2ccc([N+](=O)[O-])cc2)C(=O)NCCCN(C)C)cc1	FAS TE block 71 | FAS-TE conf 77
COc1ccc(NC(=O)CSc2ccc(-c3ccccn3)nn2)cc1OC	none
COc1ccc(C(O)c2ncc(-c3ccccc3)[nH]2)c(OC)c1 (stereo not given)	none (no result: Yeast superoxide, Mot1-301 SUMO)
Cc1ccc(CN2CC(=O)N3[C@H]4c5ccccc5OC[C@@H]4[C@H](c4ccccc4)[C@]3(C)C2=O)cc1	FAS TE block 51 | FAS-TE conf inactive
O[C@H]1C[C@H](c2ccccc2)N(CC2CCCCC2)C[C@@H]1n1cc(C2CC2)nn1	FAS TE block 65 (no result: Yeast superoxide, Mot1-301 SUMO) | FAS-TE conf 65
Cc1cc(C)cc(NC(=S)N2CC(C)OC(C)C2)c1 (stereo not given)	none
Cc1ccc(C(C(=O)NC2CCCCC2)N(C(=O)CCCC(=O)Nc2ccccn2)c2ccc3c(c2)OCCO3)cc1 (stereo not given)	FAS TE block 52 | FAS-TE conf inactive
O=C(CCSc1nnc(-c2ccncc2)o1)Nc1cccc(Cl)c1	none
Cc1ccccc1-n1c(SCC(=O)N/N=C/c2c(C)nn(-c3ccccc3)c2C)nc2ccccc2c1=O	FAS TE block 59 | FAS-TE conf inactive
CN(C)CCCNC(=O)/C(=C\C=C\c1ccccc1)NC(=O)c1ccc([N+](=O)[O-])cc1	FAS TE block 86 | FAS-TE conf 89
COc1ccccc1N1CCN(C(=O)C(=O)c2cccc([N+](=O)[O-])c2)CC1	none (no result: Yeast superoxide, H9c2 protect, Mot1-301 SUMO, FAS TE block)
COc1ccc([N+](=O)[O-])cc1NC(=O)C(C)OC(=O)/C=C/c1ccco1 (stereo not given)	FAS TE block 62 (no result: Mot1-301 SUMO) | FAS-TE conf 59
CCn1c2ccccc2c2cc(NC(=O)C3CCN(S(=O)(=O)c4cccs4)CC3)ccc21	FAS TE block 66 | FAS-TE conf inactive
Cc1nc2ccc([N+](=O)[O-])cc2c(=O)n1Cc1ccccc1Br	FAS TE block 71 | FAS-TE conf inactive
C[C@]12C(=O)N(c3ccc(Br)cc3)C(=O)N1[C@H]1c3ccccc3OC[C@@H]1[C@H]2c1ccccc1	FAS TE block 85 | FAS-TE conf inactive
CCCC(C(=O)Nc1ccc2c(C)cc(=O)oc2c1)c1ccccc1 (stereo not given)	none
Nc1[nH]c(C(=O)c2ccccc2)c(-c2ccccc2Br)c1C(=O)NCCc1ccc(Cl)cc1Cl	none (no result: Yeast superoxide, H9c2 protect, Mot1-301 SUMO)
